Test results taken from PubChem BioAssay AID1159580 (chemical genetic matrix, 2015).
“And” between values parts separate entries of the source, which are not always exact repeats. Equal entries are not always repeated. Among all 5,500 compounds or so, about 2,000 (36%) were called active. Inconclusive results (about 18%) are left out. Rule as the data show it: active = normalized growth mostly below about 0.91 (no sharp cut-off); inconclusive = no clear call, values can overlap the other calls; inactive = mostly above about 0.92. Some of the results follow.

Assay: chemical genetic growth profiling, strain panel (AID 1159580);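 also: tested at 20 µM; growth read once vehicle control cultures reached saturation at 30 °C; 1 = growth at the plate median or of vehicle wells; lower values mean less growth of the strain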
Conditions: S. cerevisiae deletion strains, growth OD

Measured: normalized growth

O=C1C=CC(=C(c2ccc(O)cc2)c2ccc(O)cc2)C=C1
inactive: locus YAL013W, strain DEP1, active compounds read low 0.985 | locus YAL021C, strain ccr4, active compounds read low 1 | locus YAL026C, strain drs2, active compounds read low 0.972 | locus YAL030W, strain snc1, active compounds read low 1 | locus YBL061C, strain skt5, active compounds read low 0.982 | locus YBR009C, strain hhf1, active compounds read low 0.981 | locus YBR021W, strain FUR4, active compounds read low 0.992 | locus YBR023C, strain chs3, active compounds read low 0.968 | locus YBR171W, strain sec66, active compounds read low 0.968 | locus YBR229C, strain ROT2, active compounds read low 0.991 | locus YBR231C, strain swc5, active compounds read low 0.987 | locus YBR279W, strain paf1, active compounds read low 0.99 | locus YCL011C, strain gbp2, active compounds read low 0.972 | locus YCL016C, strain dcc1, active compounds read low 1.01 | locus YCL029C, strain bik1, active compounds read low 0.99 | locus YCL069W, strain vba3, active compounds read low 0.959 | locus YCR088W, strain abp1, active compounds read low 0.975 | locus YDL005C, strain med2, active compounds read low 0.977 | locus YDL035C, strain GPR1, active compounds read low 1 | locus YDL040C, strain nat1, active compounds read low 0.991 | locus YDL074C, strain BRE1, active compounds read low 1.06 | locus YDL101C, strain DUN1, active compounds read low 1 | locus YDL134C, strain PPH21, active compounds read low 0.998 | locus YDL185W, strain tfp1, active compounds read low 1 | locus YDL192W, strain arf1, active compounds read low 0.982 | locus YDR001C, strain nth1, active compounds read low 0.975 | locus YDR069C, strain doa4, active compounds read low 0.952 | locus YDR101C, strain arx1, active compounds read low 0.995 | locus YDR137W, strain rgp1, active compounds read low 0.988 | locus YDR150W, strain NUM1, active compounds read low 1.01 | locus YDR159W, strain sac3, active compounds read low 0.972 | locus YDR162C, strain NBP2, active compounds read low 1.01 | locus YDR195W, strain ref2 0.927 | locus YDR297W, strain sur2, active compounds read low 0.987 | locus YDR318W, strain mcm21, active compounds read low 0.982 | locus YDR334W, strain swr1, active compounds read low 0.962 | locus YDR335W, strain msn5, active compounds read low 0.968 | locus YDR388W, active compounds read low 0.972 | locus YDR392W, strain spt3, active compounds read low 0.986 | locus YDR502C, strain sam2, active compounds read low 1 | locus YEL003W, strain gim4, active compounds read low 0.974 | locus YEL037C, strain rad23, active compounds read low 0.973 | locus YEL061C, strain CIN8 (second series), active compounds read low 0.938 | locus YEL061C, strain CIN8, active compounds read low 1.01 | locus YER015W, strain faa2, active compounds read low 0.99 | locus YER016W, strain bim1, active compounds read low 0.983 | locus YER110C, active compounds read low 0.976 | locus YER111C, strain swi4, active compounds read low 0.969 | locus YER155C, strain BEM2 (second series), active compounds read low 1.01 | locus YER155C, strain BEM2, active compounds read low 0.997 | locus YER167W, strain BCK2, active compounds read low 0.993 | locus YFR010W, strain ubp6, active compounds read low 0.945 | locus YGL078C, strain dbp3, active compounds read low 0.994 | locus YGL086W, strain mad1, active compounds read low 0.986 | locus YGL167C, strain pmr1, active compounds read low 0.994 | locus YGL173C, strain kem1, active compounds read low 0.98 | locus YGL227W, strain vid30, active compounds read low 0.971 | locus YGL240W, strain doc1, active compounds read low 0.983 | locus YGL248W, strain PDE1, active compounds read low 0.991 | locus YGL253W, strain hxk2, active compounds read low 0.967 | locus YGR078C, strain PAC10, active compounds read low 1.03 | locus YGR135W, strain pre9, active compounds read low 1 | locus YGR229C, strain SMI1, active compounds read low 1.02 | locus YGR252W, strain gcn5, active compounds read low 0.97 | locus YHR013C, strain ard1, active compounds read low 0.985 | locus YHR027C, strain rpn1, active compounds read low 1 | locus YHR030C, strain SLT2, active compounds read low 0.994 and 1.04 | locus YHR079C, strain IRE1 (second series), active compounds read low 0.989 | locus YHR079C, strain IRE1, active compounds read low 1.05 | locus YHR094C, strain hxt1, active compounds read low 0.989 | locus YHR129C, strain ARP1, active compounds read low 0.994 | locus YHR142W, strain chs7, active compounds read low 0.962 | locus YHR200W, strain rpn10, active compounds read low 0.988 | locus YIL066C, strain RNR3, active compounds read low 0.992 | locus YIL073C, strain SPO22, active compounds read low 0.976 | locus YIL125W, strain kgd1, active compounds read low 0.995 | locus YIR030C, strain dcg1, active compounds read low 0.986 | locus YJL092W, strain hpr5, active compounds read low 0.953 | locus YJL095W, strain BCK1 (second series), active compounds read low 0.975 | locus YJL095W, strain BCK1, active compounds read low 1.03 and 1.02 | locus YJL115W, strain asf1, active compounds read low 0.966 | locus YJL129C, strain trk1, active compounds read low 0.965 | locus YJL134W, strain LCB3, active compounds read low 0.994 | locus YJL154C, strain vps35, active compounds read low 0.98 | locus YJL164C, strain tpk1, active compounds read low 1 | locus YJL166W, strain qcr8, active compounds read low 0.984 | locus YJL168C, strain set2, active compounds read low 0.98 | locus YJL187C, strain SWE1 (second series), active compounds read low 0.998 | locus YJL187C, strain SWE1, active compounds read low 0.993 | locus YJR043C, strain POL32, active compounds read low 1.04 | locus YJR066W, strain TOR1, active compounds read low 0.979
